IL1B secr inh: inflammasome signaling inhibition, IL-1 beta readout; THP-1 LPS/ATP IL-1B secretion, AlphaLISA, 16 h; stronger effect = lower value; activity change, % at 57.5 µM; actives 4.7% (n = 360,000); in the data active = activity change below about -50%; inconclusive = mostly about -30% to -49%; also: % is scaled to controls: 0 for no effect and ±100 for the full control effect
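Secreted IL-1B measured by AlphaLISA bead assay after 16 h compound exposure of THP-1 cells; compounds (final up to 57.5 uM) added 1 h before LPS (250 ng/mL) and ATP (1.25 mM) stimulation; lower signal means less secretion.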
DT40 TDP1 CPT: DT40-hTDP1 cell growth loss with CPT | Potency, µM (highest dose often 46.2 µM), inactives show at the top dose activity change, negative = growth inhibition, hits mostly inhibitors | chicken DT40 Tdp1-/-;hTDP1 cells + 20 nM CPT, ATP luminescence, 48 h | AID 686979 | actives 12% (n = 420,000); also: potency is read from the fitted curve at half-maximal effect; % is scaled to controls: 0 for no effect and ±100 for the full control effect; nearly all actives have a fitted effect of over 55% in size
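Chicken DT40 Tdp1-/- cells stably complemented with human TDP1 were seeded at 400 cells/well in medium containing 20 nM camptothecin, exposed to pin-transferred compounds, and grown at 37 °C for at least 48 hr. Viability was read as ATP luminescence.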
Chronic BCR inh: blocks chronic active B-cell receptor signaling | ABC-DLBCL IkBa-CBG/CBR reporter, luminescence ratio, 4 h | Potency, µM (doses to about 46.1 µM), for inactives: top-dose activity change, negative = inhibition, usual class: inhibitors | actives 0.05% (n = 340,000); active = well fitted inhibition curve with a large enough effect in the signal ratio, with a control signal flat, not every such curve was filed as active; inconclusive = small, poorly fitted or top-dose-only effect, or effect the other way, or a change in a side signal; the % refers to the signal ratio;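 also: potency is read from the fitted curve at half-maximal effect; plate controls were basal doxycycline-induced cells for no effect and cells given 10 µM MG132 for full effect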
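TMD8 ABC-DLBCL cells carrying doxycycline-inducible green luciferase fused to IkappaBalpha plus unfused red luciferase were exposed to compounds (up to 46 uM) for 4 hrs at 37C. Activity came from the overlap-corrected green/red luminescence ratio.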
TDP1 cell noCPT: qHTS for Inhibitors of human tyrosyl-DNA phosphodiesterase 1 (TDP1): qHTS in cells in absence of CPT; DT40 Tdp1-/- hTDP1 cells, no CPT, ATP luminescence, 48 h; Potency, µM (series often up to 46.2 µM), for the others: at the highest dose activity change, negative = growth inhibition, actives largely listed as inhibitors; actives 15% (n = 420,000); AID 686978, 2013; also: potency is read from the fitted curve at half-maximal effect; % is scaled to controls: 0 for no effect and ±100 for the full control effect; nearly all actives have a fitted effect of over 55% in size
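Growth kinetics read by CellTiter-Glo luminescence after ≥48 hr at 37 °C. Cells: DT40 Tdp1-/- stably carrying human TDP1, 400 per well, compound exposure in the absence of CPT (DMSO vehicle).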
MCF10A rereplic: induces DNA re-replication in MCF 10a normal breast cells | MCF 10A DNA re-replication, Hoechst nuclear intensity, 48 h | Potency, µM (series often up to 46.1 µM), for the others: at the highest dose activity, positive = re-replication, most hits filed as activators | actives 2.9% (n = 350,000); also: potency is read from the fitted curve at half-maximal effect; % of control where 0% means no effect; nearly all actives have a fitted effect of over 50% in size
SW480 rereplic: DNA re-replication induction in SW480 cells; SW480 DNA re-replication, Hoechst DNA content imaging, 48 h; Potency, µM (top dose mostly 46.1 µM), for the others: at the top dose re-replication activation, hits mostly activators; actives 1.8% (n = 340,000); AID 624297; also: potency is read from the fitted curve at half-maximal effect; % of control where 0% means no effect; nearly all actives have a fitted effect of over 55% in size
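DNA re-replication was detected as more nuclei of elevated Hoechst intensity after 48 hr exposure to compound (23 nL pinned per well of 250 cells).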
The depositor's hits bear a star; [ ] = dose if it differs, or a comment. Sampled rows, rich in hits. Any-hit rate of the full collection: about 19%. Unless noted, calls follow the shape of the dose curve; as a rule, active = well fitted curve in the direction sought with a large enough effect; inconclusive = small, poorly fitted or top-dose-only effect, or another doubt; inactive = no such curve, though single readings can be large; an effect the other way counts as inactive or inconclusive.

Cc1cccc(N(C)S(=O)(=O)c2ccc3c(c2)C(C)(C)C(=O)N3C)c1 was read as IL1B secr inh -16, DT40 TDP1 CPT inconclusive, Chronic BCR inh 16%, TDP1 cell noCPT inconclusive, MCF10A rereplic 0% and SW480 rereplic 7%.
For Cc1ccc(NC(=O)CSc2ccc3nnc(CCNS(=O)(=O)c4ccccc4)n3n2)cc1Cl the results were DT40 TDP1 CPT 16µM* and TDP1 cell noCPT inconclusive.
For Cc1cc2nc(-c3cc(NC(=O)c4cc5ccccc5o4)ccc3Cl)oc2cc1C the results were DT40 TDP1 CPT inconclusive and TDP1 cell noCPT 16µM*.
For COc1ccc2c(c1)[nH]c1c(N3CCN(Cc4ccc5c(c4)OCO5)CC3)ncnc12 the results were IL1B secr inh -105*, DT40 TDP1 CPT 2.3µM*, Chronic BCR inh inconclusive, TDP1 cell noCPT 1.6µM*, MCF10A rereplic inconclusive and SW480 rereplic 10%.
Screening C/C(=N\NC(=O)c1cc(-c2ccco2)nc2ccccc12)c1cccnc1 returned IL1B secr inh 3, DT40 TDP1 CPT inconclusive, Chronic BCR inh inconclusive, TDP1 cell noCPT inconclusive, MCF10A rereplic -15% and SW480 rereplic inconclusive.
Screening COc1cc(OC)c(OC)cc1CN1CCN(Cc2ccc(SC)cc2)CC1 returned IL1B secr inh -3, DT40 TDP1 CPT inconclusive, Chronic BCR inh -3%, TDP1 cell noCPT 13µM*, MCF10A rereplic inconclusive and SW480 rereplic -103%.
For COc1ccc(Nc2nc(C)cc(=O)[nH]2)cc1 the results were IL1B secr inh 17, DT40 TDP1 CPT -4%, Chronic BCR inh 19%, TDP1 cell noCPT -6%, MCF10A rereplic 1% and SW480 rereplic -9%.
COc1ccc([C@@H]2[C@@H]3C(=O)N(C(C)(C)C)C(=O)[C@@H]3[C@]3(Cc4ccccc4)C(=O)N(c4cccc(Cl)c4)C(=O)N23)cc1 was read as IL1B secr inh 2, DT40 TDP1 CPT -20%, Chronic BCR inh inconclusive, TDP1 cell noCPT inconclusive, MCF10A rereplic -4% and SW480 rereplic -5%.
Cc1cc2nc(C3CCCCC3)c(Cc3cccc(F)c3)n2c(C)c1Br was read as IL1B secr inh 12, DT40 TDP1 CPT 16µM* and TDP1 cell noCPT inconclusive.
For CCCCC[C@@H](/C=C/C1C(=O)C=C[C@H]1C/C=C\CCCC(=O)O)OC(C)=O (some centres undefined) the results were IL1B secr inh -77*, DT40 TDP1 CPT 21µM*, TDP1 cell noCPT 23µM*, MCF10A rereplic inconclusive and SW480 rereplic -37%[9.22 µM].
CN(C)c1ccc(/C=C/c2ccnc3c2ccc2c(/C=C/c4ccc(N(C)C)cc4)ccnc23)cc1 was read as DT40 TDP1 CPT -14% and TDP1 cell noCPT 0%.
For CC(C)CCNC(=S)Nc1ccc(Br)cc1 the results were IL1B secr inh -1, DT40 TDP1 CPT inconclusive, Chronic BCR inh inconclusive, TDP1 cell noCPT 16µM*, MCF10A rereplic inconclusive and SW480 rereplic 33%.
Screening C=CCC1(CC=C)CCCN1C(=O)c1cc(COc2cccc(C(F)(F)F)c2)on1 returned IL1B secr inh -9, DT40 TDP1 CPT 15µM*, Chronic BCR inh 6%, TDP1 cell noCPT 15µM*, MCF10A rereplic 5% and SW480 rereplic 5%.
For CC(=O)Nc1cc(-c2ccncc2)cn2c(-c3ccccc3)cnc12 the results were IL1B secr inh -9, DT40 TDP1 CPT 18µM* and TDP1 cell noCPT 16µM*.
For O=C(CCNS(=O)(=O)c1ccc(Br)cc1)NC1CCN(Cc2ccccc2)CC1 the results were IL1B secr inh inconclusive, DT40 TDP1 CPT inconclusive, Chronic BCR inh -4%, TDP1 cell noCPT 13µM*, MCF10A rereplic 7% and SW480 rereplic 16%.
COCCCn1c(=NC(=O)c2ccc3c(c2)OCO3)c(C#N)cc2c(=O)n3cccc(C)c3nc21 was read as Chronic BCR inh 1%.
Screening COc1ccc(-c2[nH]nc3oc(=O)cc(C)c23)cc1 returned IL1B secr inh 9, DT40 TDP1 CPT 0%, TDP1 cell noCPT -5%, MCF10A rereplic 25% and SW480 rereplic -7%.
Screening COc1ccc2c(c1)[nH]c1c(N3CCSCC3)ncnc12 returned DT40 TDP1 CPT 7.3µM*, Chronic BCR inh inconclusive, TDP1 cell noCPT 8.2µM*, MCF10A rereplic inconclusive and SW480 rereplic -6%.
CCN(CC)CCN1C(=O)c2cccc3cc(N)cc(c23)C1=O was read as IL1B secr inh -78*, DT40 TDP1 CPT 12µM*, Chronic BCR inh inconclusive, TDP1 cell noCPT 7.3µM*, MCF10A rereplic 22% and SW480 rereplic inconclusive.
COc1ccccc1-c1cc(NCc2cccc(C)c2)ncn1 was read as DT40 TDP1 CPT 13µM* and TDP1 cell noCPT 18µM*.
For O=C(O)c1ccn(CSc2cc(Cl)ccc2Cl)n1 the results were IL1B secr inh 3, DT40 TDP1 CPT -19%, Chronic BCR inh 2%, TDP1 cell noCPT inconclusive, MCF10A rereplic -3% and SW480 rereplic -2%.
`O=[N+]([O-])c1ccc(Nc2cccc(F)c2)nc1` gave IL1B secr inh -24, DT40 TDP1 CPT -3%, Chronic BCR inh inconclusive, TDP1 cell noCPT 0%, MCF10A rereplic 0.73µM* and SW480 rereplic -2%.
For N#Cc1ccc(CSC2=NCCN2)cc1 the results were IL1B secr inh inconclusive, DT40 TDP1 CPT 21µM*, Chronic BCR inh inconclusive, TDP1 cell noCPT 23µM*, MCF10A rereplic inconclusive and SW480 rereplic inconclusive.
`O=C(N/N=C/c1ccc[nH]1)c1sc2ccccc2c1Cl` gave IL1B secr inh 37, DT40 TDP1 CPT 13µM*, Chronic BCR inh inconclusive, TDP1 cell noCPT 13µM*, MCF10A rereplic 14% and SW480 rereplic -3%.
